High-throughput results from PubChem BioAssay.
The list is not random: actives were taken first. Their share in the collection is about 3.6%.
ERb coact inh – inhibitors of ERβ-SRC1 coactivator interaction, primary screen, biochemical, TR-FRET, ERβ LBD, SRC-1 peptide | Estrogen receptor beta (Homo sapiens), Q92731 | TR-FRET ER-beta LBD / SRC1-Cy5 peptide binding; receptor agonist-loaded with 1 µM estradiol | inhibition, % at 25.6 µM | 86,000 compounds, 1.3% hits | AID 633, 2007;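 active = compounds whose percent inhibition of the receptor-coactivator binding signal exceeds about 50% in the single-dose screen, limit read from the data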;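 also: 0% = receptor plus peptide wells without compound and 100% = peptide-only wells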
Target sequence (Q92731 whole entry, looked up, the tested form may be a part): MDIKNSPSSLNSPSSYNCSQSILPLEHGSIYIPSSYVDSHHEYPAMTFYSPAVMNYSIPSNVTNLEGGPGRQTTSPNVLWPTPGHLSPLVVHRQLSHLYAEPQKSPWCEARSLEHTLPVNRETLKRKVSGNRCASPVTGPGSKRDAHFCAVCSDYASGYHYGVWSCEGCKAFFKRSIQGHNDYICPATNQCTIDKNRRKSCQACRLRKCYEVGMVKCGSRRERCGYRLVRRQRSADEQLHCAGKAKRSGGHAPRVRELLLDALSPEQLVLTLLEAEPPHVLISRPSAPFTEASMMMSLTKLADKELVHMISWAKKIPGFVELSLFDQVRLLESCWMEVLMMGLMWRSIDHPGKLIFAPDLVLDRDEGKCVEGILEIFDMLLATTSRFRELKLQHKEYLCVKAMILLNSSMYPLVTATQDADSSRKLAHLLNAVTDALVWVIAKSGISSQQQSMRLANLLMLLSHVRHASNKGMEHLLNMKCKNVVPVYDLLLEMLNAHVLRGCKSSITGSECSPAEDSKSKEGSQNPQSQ
Smad3 inh – Smad3/FoxH1 peptide binding inhibitors, primary screen, biochemical, TR-FRET; AID 630, 2007; inhibition, % at 25 µM; Mothers against decapentaplegic homolog 3 (Homo sapiens), P84022; 88,000 compounds, 0.29% hits; TR-FRET Smad3/Dy647-FoxH1 peptide binding, europium anti-His;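 active = compounds that reduce the energy-transfer binding signal between the protein and its labelled peptide by more than half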;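 also: 0% = Smad3 plus labelled peptide maximal FRET and 100% = peptide-only background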
ERa coact inh – ERα–SRC-1 coactivator interaction inhibitors, primary screen, biochemical, TR-FRET, ERα LBD, estradiol-bound; TR-FRET ER-alpha LBD / SRC-1 peptide; inhibition, % at 25.6 µM; 86,000 compounds, 1.7% hits; AID 629, 2007; in the data active = inhibition above about 50%;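 also: 0% = receptor plus peptide control and 100% = peptide only without receptor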
ERa coact pot – enhancers of ERα–SRC-1 coactivator binding, primary screen, biochemical, TR-FRET, ERα LBD, low estradiol. coactivator binding (% of control), % at 25.6 µM. TR-FRET ERalpha-LBD/SRC-Cy5 coactivator binding, 2 h; 100 = basal binding, no effect. 86,000 compounds, 1.3% hits; in the data active = activity above about 200%;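 also: binding measured in presence of low estradiol as agonist stimulus; 0% = peptide alone without receptor and 100% = receptor with peptide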
Calb biofilm kill – clotrimazole potentiators killing Candida biofilms, primary screen, with clotrimazole, Alamar Blue; C. albicans biofilm + clotrimazole; inhibition, % at 6 µM; 85,000 compounds, 0.14% hits;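 active = inhibition above 20%; inactive = inhibition below 20%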;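 also: preformed 24 hr biofilms exposed to compound for 48 hr; 0% = biofilm without compound and 100% = blank killed by clotrimazole plus chlorhexidine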
An asterisk follows results filed as active; [ ] = another dose, or the depositor's remark.

CCOc1ccc(N2C(=O)CC(SC(=NC)Nc3ccc(F)cc3)C2=O)cc1 (centres undefined) was read as ERb coact inh -10, Smad3 inh 7, ERa coact inh -9, ERa coact pot 102 and Calb biofilm kill 6.
Screening Cn1c(N2CCCCC2)cc(=O)n(C)c1=O returned ERb coact inh 96*[fluorescence artefact?], Smad3 inh -2, ERa coact inh -13, ERa coact pot 104 and Calb biofilm kill 6.
Screening CN(C)CCN1CCc2ccccc21 returned ERb coact inh 55*[fluorescence artefact?], Smad3 inh 10, ERa coact inh 40, ERa coact pot 48 and Calb biofilm kill 4.
`CCOc1cc(C(=S)N2CCCCC2)ccc1OCC(=O)NCc1ccccc1` gave ERb coact inh -14, Smad3 inh -13, ERa coact inh -10, ERa coact pot 104 and Calb biofilm kill -6.
`CCOC(=O)N1CCC(n2c(SCC(=O)N3CCC(C)CC3)nc3ccccc3c2=O)CC1` gave ERb coact inh 4, Smad3 inh 1, ERa coact inh -9, ERa coact pot 108 and Calb biofilm kill 24*.
CCOC(=O)C1=C(CN2c3ccccc3CC2C)NC(=O)NC1c1ccccc1 (centres undefined) was read as ERb coact inh -1, Smad3 inh -8, ERa coact inh -1, ERa coact pot 102 and Calb biofilm kill 6.
N[C@@H]1[C@H](C(=O)O)[C@@H]2C=C[C@H]1C2 was read as Smad3 inh 2.
For O=[N+]([O-])c1ccc2c(c1)Cc1cc(N=Cc3ccc4c(c3)OCO4)ccc1-2 the results were Smad3 inh 2.
Screening COc1ccc(-n2c(=S)[nH]c3cc(C(=O)NCc4ccco4)ccc3c2=O)cc1OC returned ERb coact inh -2, Smad3 inh -3, ERa coact inh -5, ERa coact pot 103 and Calb biofilm kill 5.
Screening CC(C)Cn1c(N)c(C(=O)CSc2nnnn2C)c(=O)n(C)c1=O returned ERb coact inh -6, Smad3 inh 10, ERa coact inh 6, ERa coact pot 111 and Calb biofilm kill 7.
For CCOc1ccccc1CNC(=O)Cn1c(=O)oc2ccccc21 the results were ERb coact inh 55*[fluorescence artefact?], Smad3 inh -23, ERa coact inh 8, ERa coact pot 90 and Calb biofilm kill 3.
Clc1ccc(Nc2nc(-c3ccncc3)cs2)cc1 was read as ERb coact inh 44, Smad3 inh 2, ERa coact inh 76*, ERa coact pot 117 and Calb biofilm kill 8.
`CC1CCN(C(=O)C2c3ccccc3C(=O)N3CCc4ccccc4C23)CC1` (centres undefined) gave ERb coact inh -4, Smad3 inh 1, ERa coact inh -1, ERa coact pot 623*[fluorescence artefact?] and Calb biofilm kill 6.
Screening Cc1cccc(-c2c3c(=O)n(C)c(=O)n(C)c3c3cccnn23)c1 returned ERb coact inh -13, Smad3 inh 10, ERa coact inh -18, ERa coact pot 114 and Calb biofilm kill 10.
For O=C(O)CCN1C(=O)C2CCCCC2C1=O (centres undefined) the results were ERb coact inh 0, Smad3 inh -6, ERa coact inh -8, ERa coact pot 108 and Calb biofilm kill 37*.
For CC(C)[C@@]12CC[C@]3(CC[C@@H]4[C@](C)(CCC[C@@]4(C)C(=O)O)[C@@H]3C1)[C@@H](CN)C2 the results were Smad3 inh 15.
`CN(C(=O)c1ccno1)c1nnc(-c2ccccn2)s1` gave ERb coact inh -7, Smad3 inh -4, ERa coact inh -7, ERa coact pot 127 and Calb biofilm kill 20*.
c1ccc2c(c1)CCN2CCN1CCc2ccccc21 was read as ERb coact inh -1, Smad3 inh 5, ERa coact inh -4, ERa coact pot 140 and Calb biofilm kill 1.
CCn1c(NCc2cccs2)nc2ccccc21 was read as ERb coact inh -11, Smad3 inh 2, ERa coact inh 67*[fluorescence artefact?], ERa coact pot 96 and Calb biofilm kill 5.
`O=C(c1ccc(NC2=NC3CS(=O)(=O)CC3S2)cc1)N1CCN(Cc2ccccc2)CC1` (centres undefined) gave ERb coact inh -5, Smad3 inh -7, ERa coact inh 93*[fluorescence artefact?], ERa coact pot 103 and Calb biofilm kill 5.
Screening COc1ccc(-c2nc(-c3ccncc3)no2)cc1OC returned ERb coact inh -8, Smad3 inh -6, ERa coact inh 8, ERa coact pot 107 and Calb biofilm kill 4.
`COc1ccc(CC(NC(C)=O)C(=O)NC2CCN(C(=O)Nc3ccc(Cl)cc3)CC2)cc1OC` (centres undefined) gave ERb coact inh -15, Smad3 inh 79*, ERa coact inh -10, ERa coact pot 98 and Calb biofilm kill -3.
`COCc1cc(C)nc(SCC(=O)Nc2ccc(C)c(C)c2)c1C#N` gave ERb coact inh 3, Smad3 inh 9, ERa coact inh -7, ERa coact pot 208*[fluorescence artefact?] and Calb biofilm kill 5.
O=C(Nc1nc(-c2ccc(S(=O)(=O)N3CCCCCC3)cc2)cs1)c1cccs1 was read as ERb coact inh -4, Smad3 inh 5, ERa coact inh -33, ERa coact pot 570*[fluorescence artefact?] and Calb biofilm kill 6.
For Cc1cc2ccccc2n1CCNC(=O)c1ccc(S(=O)(=O)N2CCCCC2)cc1 the results were ERb coact inh 26, Smad3 inh 5, ERa coact inh 14, ERa coact pot 348*[fluorescence artefact?] and Calb biofilm kill 6.
`COc1ccc(C2c3c(oc4ccc(Cl)cc4c3=O)C(=O)N2Cc2ccco2)cc1OC` (centres undefined) gave ERb coact inh 3, Smad3 inh 10, ERa coact inh 8, ERa coact pot 114 and Calb biofilm kill 2.
For CCOC(=O)N1CCc2c(sc(NC(=O)c3ccc(S(=O)(=O)N4CCCC4)cc3)c2C#N)C1 the results were ERb coact inh 21, Smad3 inh -16, ERa coact inh 34, ERa coact pot 245* and Calb biofilm kill 19.
C=CCOc1c(Br)cc(CNn2nnnc2N)cc1OC was read as ERb coact inh -5, Smad3 inh 23, ERa coact inh 7, ERa coact pot 106 and Calb biofilm kill 3.
For COc1cc(N2CCCC2)c(OC)cc1/C=c1/sc2nc3ccccc3n2c1=O the results were ERb coact inh 74*[fluorescence artefact?], Smad3 inh 0, ERa coact inh 97*[fluorescence artefact?], ERa coact pot 19 and Calb biofilm kill 6.
